Results filed as inconclusive are left out. Calls of active or inactive are those of the source. Calls come from the whole dose curve; as a rule, active = well fitted curve in the direction sought with a large enough effect; inconclusive = small, poorly fitted or top-dose-only effect, or another doubt; inactive = no such curve, though single readings can be large; an effect the other way counts as inactive or inconclusive.
Legend:
[1] = molecular target: Phospholipid hydroperoxide glutathione peroxidase GPX4 (Homo sapiens) (UniProt P36969); test: Primary qHTS Assay for Inhibitors of Recombinant Selenoprotein Glutathione Peroxidase 4 (GPX4) (AID 1845192); details: recombinant GPX4, GR-coupled NADPH fluorescence, 15 min; series mostly up to 50 µM; note: nearly all actives have a fitted effect of over 65% in size
Method in brief: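 GR-coupled readout: 100 nM GR, 1 mM GSH, 0.5 mM NADPH; NADPH fluorescence (ex 340/em 450 nm) read at t=0 and after 15 min RT. GPX4 200 nM, preincubated 30 min with compound; substrate 0.5 mM CHP.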

[2] = Quantitative High-Throughput drug screen in 47 multiple myeloma cell lines against the NCATS MIPE library collection: FR4_PLB cell viability assay (AID 1918924; note: nearly all actives have a fitted effect of over 35% in size; note: potency is the fitted concentration of half-maximal effect); details: FR4_PLB myeloma cells viability, CellTiter-Glo ATP, 48 h; series mostly up to 45.8 µM
Method in brief: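 CellTiter-Glo luminescence (ATP) after 48 h compound exposure, 37C/5% CO2; 500 cells/well; MIPE 4.0 approved/investigational drugs pinned in; DMSO = 100%, media only = 0% viability.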

[3] = Quantitative High-Throughput drug screen in 47 multiple myeloma cell lines against the NCATS MIPE library collection: Delta47_JCRB cell viability assay (AID 1918925; note: nearly all actives have a fitted effect of over 45% in size; note: potency is the fitted concentration of half-maximal effect); details: Delta47 myeloma viability, CellTiter-Glo ATP, 48 h; series mostly up to 45.8 µM
Method in brief: (§1)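 Steps: seed 500 cells per well; pin-transfer MIPE 4.0 library; incubate 48 h at 37C, 5% CO2, humidified; add CellTiter-Glo, 5 min room temperature; read luminescence.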

[4] = Quantitative High-Throughput drug screen in 47 multiple myeloma cell lines against the NCATS MIPE library collection: EJM_DSMZ cell viability assay (AID 1918926; note: nearly all actives have a fitted effect of over 30% in size; note: potency is the fitted concentration of half-maximal effect); details: EJM myeloma cell viability, CellTiter-Glo ATP, 48 h; series mostly up to 45.8 µM
Method in brief: as §1

[5] = Quantitative High-Throughput drug screen in 47 multiple myeloma cell lines against the NCATS MIPE library collection: AMO1_DSMZ cell viability assay (AID 1918927; note: nearly all actives have a fitted effect of over 30% in size); details: AMO1 myeloma cells viability, CellTiter-Glo ATP luminescence, 48 h; series mostly up to 45.8 µM
Method in brief: as §1

[6] = molecular target: Glutathione peroxidase 1 (Homo sapiens) (UniProt P07203); test: Primary qHTS Assay for Inhibitors of Recombinant Selenoprotein Glutathione Peroxidase 1 (GPX1) (AID 1845191); details: recombinant GPX1, GR-coupled NADPH fluorescence, 15 min; series mostly up to 48.8 µM; note: nearly all actives have a fitted effect of over 65% in size
Method in brief: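 Recombinant GPX1 (10 nM final) was preincubated with compound for 30 min at room temperature, then reacted with 1 mM GSH, 0.5 mM CHP, 0.5 mM NADPH and 100 nM glutathione reductase; NADPH fluorescence (340/450 nm) was read at 0 and 15 min.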

Measured: Potency

Sequence of Phospholipid hydroperoxide glutathione peroxidase GPX4 (Homo sapiens) (P36969 whole entry, looked up): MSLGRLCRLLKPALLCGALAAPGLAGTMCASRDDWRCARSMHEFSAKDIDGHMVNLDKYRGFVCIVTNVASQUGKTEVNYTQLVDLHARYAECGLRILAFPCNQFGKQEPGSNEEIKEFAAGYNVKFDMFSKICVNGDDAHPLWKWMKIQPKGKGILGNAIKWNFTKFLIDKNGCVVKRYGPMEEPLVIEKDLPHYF
Sequence of Glutathione peroxidase 1 (Homo sapiens) (P07203 whole entry, looked up): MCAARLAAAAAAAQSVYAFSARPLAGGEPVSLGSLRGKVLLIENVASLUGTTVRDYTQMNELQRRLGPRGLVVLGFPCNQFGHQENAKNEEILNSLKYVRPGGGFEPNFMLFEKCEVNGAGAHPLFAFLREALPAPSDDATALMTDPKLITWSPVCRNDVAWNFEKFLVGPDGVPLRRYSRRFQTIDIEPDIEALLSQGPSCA

CC1=CC(=O)c2ccccc2C1=O
inactive: [1]
active: [2] 26.4 µM | [3] 16.6 µM | [4] 20.9 µM

CC(=O)[C@H]1CC[C@H]2[C@@H]3CCC4=CC(=O)CC[C@]4(C)[C@H]3CC[C@]12C
inactive: [1] | [3] | [5]

CCOC(=O)c1ccc(C#Cc2ccc3c(c2)C(C)(C)CCS3)nc1
inactive: [6] | [1] | [5]

COC(c1ccccc1)(c1ccccc1)[C@H](Oc1nc(C)cc(C)n1)C(=O)O
not listed: [6]
inactive: all other assays above

COc1cccc(N(C)C(=S)Oc2ccc3c(c2)CCCC3)n1
inactive: [1] | [2] | [3] | [4]

CCn1cc(C(=O)O)c(=O)c2cc(F)c(N3CCNCC3)cc21
inactive: [2] | [3] | [5]

COc1c(N2CCNC(C)C2)c(F)cc2c(=O)c(C(=O)O)cn(C3CC3)c12 (stereo unspecified)
inactive: [1] | [2] | [4] | [5]
